In all, about 5,600 compounds went through this assay and about 390 (7%) showed an effect of 50% or more. Only a selection was taken, and strong results are over-represented in it overall.
Legend:
[1] = molecular target: T1, Protein deacetylase HDAC6 (Homo sapiens) (UniProt Q9UBN7); conditions: at 10 µM
T1 sequence (whole entry): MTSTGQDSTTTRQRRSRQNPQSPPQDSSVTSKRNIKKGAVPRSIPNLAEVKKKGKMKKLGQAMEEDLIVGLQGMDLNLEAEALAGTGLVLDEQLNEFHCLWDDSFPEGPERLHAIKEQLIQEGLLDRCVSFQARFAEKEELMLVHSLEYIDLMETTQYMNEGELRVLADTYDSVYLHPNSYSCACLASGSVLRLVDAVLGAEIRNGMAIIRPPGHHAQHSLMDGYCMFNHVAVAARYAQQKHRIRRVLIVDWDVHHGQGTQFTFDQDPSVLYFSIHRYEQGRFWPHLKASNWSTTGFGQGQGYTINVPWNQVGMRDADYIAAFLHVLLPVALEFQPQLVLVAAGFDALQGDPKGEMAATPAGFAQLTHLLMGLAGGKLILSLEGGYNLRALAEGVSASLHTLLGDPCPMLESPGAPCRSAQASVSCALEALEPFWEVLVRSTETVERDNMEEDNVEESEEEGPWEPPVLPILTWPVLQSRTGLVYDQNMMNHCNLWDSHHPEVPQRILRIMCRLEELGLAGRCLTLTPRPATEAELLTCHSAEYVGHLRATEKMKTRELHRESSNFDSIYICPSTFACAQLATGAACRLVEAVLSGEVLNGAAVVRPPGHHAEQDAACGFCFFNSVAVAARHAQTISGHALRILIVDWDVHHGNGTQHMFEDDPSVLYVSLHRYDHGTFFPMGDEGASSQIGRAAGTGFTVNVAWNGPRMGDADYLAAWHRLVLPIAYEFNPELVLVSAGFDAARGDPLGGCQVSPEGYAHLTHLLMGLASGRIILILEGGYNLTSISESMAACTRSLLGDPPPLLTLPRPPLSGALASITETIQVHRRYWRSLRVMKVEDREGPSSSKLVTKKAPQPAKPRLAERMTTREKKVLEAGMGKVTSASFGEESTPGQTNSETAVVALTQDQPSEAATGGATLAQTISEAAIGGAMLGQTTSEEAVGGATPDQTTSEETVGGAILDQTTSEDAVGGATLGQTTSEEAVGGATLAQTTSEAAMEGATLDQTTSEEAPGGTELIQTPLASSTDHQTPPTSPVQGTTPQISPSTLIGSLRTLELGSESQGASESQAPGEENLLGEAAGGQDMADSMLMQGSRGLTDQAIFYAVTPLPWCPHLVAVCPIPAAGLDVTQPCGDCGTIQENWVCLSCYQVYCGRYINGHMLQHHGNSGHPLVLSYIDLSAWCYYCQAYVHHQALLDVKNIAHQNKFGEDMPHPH

[2] = molecular target: Protein deacetylase HDAC6 (Homo sapiens) (UniProt Q9UBN7); conditions: at 10 µM; remark: listed apart in the source

| Compound | inhibition [1] [%] | inhibition [2] [%] |
| --- | --- | --- |
| C1=Cc2cccc(OCC3CNCCO3)c2C1 (configuration not stated) | 18.4 | – |
| Cc1sc2c(c1C)C(c1ccc(Cl)cc1)=N[C@@H](CC(=O)Nc1ccc(OCCOCCOCCOCCNc3cccc4c3C(=O)N(C3CCC(=O)NC3=O)C4=O)cc1)c1nnc(C)n1-2 (some centres not stated) | 9.19 | – |
| O=C(c1ccc(OCCN2CCCCC2)cc1)c1c(-c2ccc(O)cc2)sc2cc(O)ccc12 | 38.5 | – |
| O=c1cc(-c2cccc3c2Sc2ccccc2S3)oc(N2CCOCC2)c1 | 82.8 | – |
| O=C(O)C1CN(Cc2ccc(-c3nc4cc(Cc5ccccc5F)ccc4s3)c(F)c2)C1 | 12.2 | – |
| Oc1cc(O)cc(O)c1 | 18.2 | – |
| O=c1[nH]c2cc(C(F)(F)F)c(N3CCOCC3)cc2n(CP(=O)(O)O)c1=O | 1.79 | – |
| Cc1cnc(-c2cnc(NCCNc3ccc(C#N)cn3)nc2-c2ccc(Cl)cc2Cl)[nH]1 | 3.11 | – |
| Cc1cc(C)c(N)c(C#Cc2cccc(F)c2)n1 | 103 | – |
| O=C(O)c1cc(O)c2c(Cl)cc(Cl)cc2n1 | 6.69 | – |
| OCc1c[nH]c2ccccc12 | 2.93 | – |
| Cc1ccc(-c2ncn(-c3ccc(Nc4nccc(-c5cccc(N6CCOCC6)c5)n4)cc3)n2)cn1 | 0.35 | – |
| Cc1cc(-c2ccc3c(c2)CC[C@H]3N2CC3(CCN(C(=O)Cc4cn5cc(C)sc5n4)CC3)C2)ncn1 | 0.83 | – |
| CCCCCCCCOc1ccccc1C(=O)Nc1ccc(C(=O)OCC[N+](C)(CC)CC)cc1 | -3.51 | – |
| C=C(C)[C@@H]1CC[C@]2(C(=O)O)CC[C@]3(C)[C@H](CC[C@@H]4[C@@]5(C)CC[C@H](OC(=O)CC(C)(C)C(=O)O)C(C)(C)[C@@H]5CC[C@]43C)[C@@H]12 | 26.3 | – |
| CSc1cc2c(cc1C(F)(F)F)N(C(=O)Nc1cccnc1)CC2 | 19.3 | – |
| N[C@@H]1CCCN(c2c(/C=C3\SC(=O)NC3=O)cccc2-c2ccccc2)C1 | 104 | – |
| CCCCCCCCCCCCCCCC[N+](C)(C)Cc1ccccc1 | 36.2 | – |
| Nc1ncnc2c1nc(Br)n2[C@@H]1O[C@@H]2COP(=O)(O)O[C@H]2[C@H]1O | 4.67 | – |
| CCCCCC(O)c1cccc(OCc2ccc3ccccc3n2)c1 (configuration not stated) | 70.6 | – |
| CN1CCc2c(c3ccccc3n2Cc2ccc(C(=O)NO)cc2)C1 | 101 | – |
| CC(C)(C)c1cc(O)c(C(C)(C)C)cc1O | 10.7 | – |
| CC(C)[C@@H]1CC[C@@H](C)C[C@@H]1P(=O)(c1ccccc1)c1ccccc1 | -9.96 | – |

| Compound | inhibition [1] [%] | inhibition [2] [%] |
| --- | --- | --- |
| Cn1nc(-c2cccc(F)c2)n(C)c1=S | 17.9 | – |
| CC(C)c1ccc(CC(=O)N2CCC[C@@H](c3cccc(OC(C)(C)C(=O)O)c3)C2)cc1 | 24.2 | – |
| CC(=O)OC[C@H]1O[C@@H](n2ccc(=O)[nH]c2=O)[C@H](OC(C)=O)[C@@H]1OC(C)=O | 41.6 | – |
| O=C(NCCS(=O)(=O)c1ccc(C(F)(F)F)cn1)c1ccc(Cl)cc1 | -5.62 | – |
| NC(C(=O)O)c1nnn[nH]1 (racemic) | 4.47 | – |
| CC[C@@]1(O)C(=O)OCc2c1cc1n(c2=O)Cc2cc3c([N+](=O)[O-])cccc3nc2-1 | 11.9 | – |
| CCOC(=O)[C@H](CCc1ccccc1)N[C@@H](C)C(=O)N1[C@H](C(=O)O)C[C@H]2CCCC[C@@H]21 | 3.93 | – |
| C[C@H](NC(=O)/C(C#N)=C/c1ccc(O)c(O)c1)c1ccccc1 | 30.1 | – |
| COC(=O)C1=C(C)NC(C)=C(C(=O)OCCSc2ccccc2)C1C (configuration not stated) | -9.24 | – |
| Nn1cnc2cc3ccccc3cc2c1=O | 17.4 | – |
| NS(=O)(=O)c1cc2c(cc1Cl)NCNS2(=O)=O | -9.26 | – |
| Cc1cc(-c2nc(C(=O)Nc3cn(C4CCOCC4)nc3C(N)=O)co2)ccn1 | 22.8 | – |
| NCCC(Oc1ccc(C(F)(F)F)cc1)c1ccccc1 (configuration not stated) | 1.38 | – |
| O=C(NO)c1ccc2[nH]c(=O)c(CCCc3ccccc3)nc2c1 | 99.2 | – |
| Cc1nn(-c2ccccc2)c(C)c1/C=N/N1CCN(Cc2ccccc2)CC1 | 9.22 | – |
| NCCCC(N)C(=O)O (configuration not stated) | -5.26 | – |
| COc1ccc(-c2sc(NC(=O)C(C)(C)C)nc2C)cc1S(=O)(=O)Nc1ccc(O)cc1 | -1.39 | – |
| Oc1ccc(/C=C/c2cc(O)cc(O)c2)cc1 | 97 | – |
| Cc1cc(Cn2nnc3c(-c4ccco4)nc(N)nc32)ccc1N | -1.08 | – |
| COc1ccccc1N1CCN(CCCCNC(=O)c2ccc(-c3ccc(C(C)=O)cc3)cc2)CC1 | 1.38 | – |
| C[C@@H]1CCO[C@H]2Cn3cc(C(=O)NCc4ccc(F)cc4F)c(=O)c(O)c3C(=O)N12 | -3.66 | – |
| Cc1cc(O)c(C(C)C)cc1Cl | 35.2 | – |
| CCCC(=O)Nc1ncnc2c1ncn2C1O[C@@H]2COP(=O)(O)O[C@H]2[C@H]1OC(=O)CCC (some centres not stated) | 3.41 | – |

| Compound | inhibition [1] [%] | inhibition [2] [%] |
| --- | --- | --- |
| CC[S+]([O-])c1nc(-c2cccc(OCc3ccccc3)c2)cc(C(F)(F)F)n1 (configuration not stated) | 21.6 | – |
| CC(CN(C)C)CN1c2ccccc2Sc2ccccc21 (configuration not stated) | 30.9 | – |
| O=C(O)COc1cccc(-c2ocnc2-c2nc(-c3ccccc3)c(-c3ccccc3)o2)c1 | -1.23 | – |
| COc1ccc(C(=O)NCc2ccc(OCCN(C)C)cc2)cc1OC | 1.13 | – |
| CCCCc1ccc2[nH]c(NC(=O)OC)nc2c1 | 48 | – |
| COc1ccccc1N1CCN(CCCCN2C(=O)c3ccccc3C2=O)CC1 | 0.28 | – |
| Cn1cc(C2=C(c3ccc(Cl)cc3Cl)C(=O)NC2=O)c2ccccc21 | -5.95 | – |
| O=C(O)C[C@H](O)C[C@H](O)CCc1c(C2CC2)nc2ccccc2c1-c1ccc(F)cc1 | 26 | – |
| O=C1Nc2cc(Br)ccc2/C1=C1/Nc2ccccc2/C1=N\O | 93.4 | – |
| c1ccc(N2CCN(CCCOc3ccc4c(c3)OCO4)CC2)cc1 | 8.38 | – |
| CCCCN1CC(O)C(O)C(O)C1CO (configuration not stated) | -6.7 | – |
| Nc1ccc(C(=O)NCC(=O)O)cc1 | 6.74 | – |
| N#Cc1ccncn1 | 5.74 | – |
| C[C@@]12CCC3[C@@](CC[C@@H]4[C@](C)(C(=O)O)CCC[C@@]34C)(CC1=O)C2 (some centres not stated) | 11.5 | – |
| C/N=c1/nc(-c2ccccc2)n(-c2ccccc2)s1 | 83.4 | – |
| c1cc(CN2CCCCC2)cc(OCCCNc2nc3ccccc3s2)c1 | 59.6 | – |
| COC(=O)c1ccccc1COc1ccccc1[N+](=O)[O-] | 35.8 | – |
| CCC[C@H](NC(=O)[C@@H]1[C@H]2CCC[C@H]2CN1C(=O)[C@@H](NC(=O)[C@@H](NC(=O)c1cnccn1)C1CCCCC1)C(C)(C)C)C(=O)C(=O)NC1CC1 | -8.83 | – |
| CN(C)CCC=C1c2ccccc2C=Cc2ccccc21 | 63.9 | – |
| EUK 134, CHEMBL5308416 | – | 33.1 |
| C/C=C1\C(=O)C[C@H]2[C@@H]3CCC4=CC(=O)CC[C@]4(C)[C@H]3CC[C@]12C | -4.59 | – |

From ChEMBL document CHEMBL4808148, “HDAC6 screening dataset using tau-based substrate in an enzymatic assay yields selective inhibitors and activators” (2021)
